In the supplement of paper PMC11732987, “Enantioselective OTUD7B fragment discovery through chemoproteomics screening and high-throughput optimisation” (Communications Chemistry, 2025):

Legend:
Experiment in all cases: log2 ratio of Biotin-Ahx-Ub-VS probe labelling (fragment/DMSO); higher = less target engagement (more negative = stronger competition), active = hit call of the paper (q ≤ 0.05, log2 ratio ≤ -1)
Conditions in all cases: compound concentration: 200 uM; treatment time: 3 h
USP42 = molecular target: T1, USP42 (UniProt Q9H9J4)
T1 sequence (whole entry): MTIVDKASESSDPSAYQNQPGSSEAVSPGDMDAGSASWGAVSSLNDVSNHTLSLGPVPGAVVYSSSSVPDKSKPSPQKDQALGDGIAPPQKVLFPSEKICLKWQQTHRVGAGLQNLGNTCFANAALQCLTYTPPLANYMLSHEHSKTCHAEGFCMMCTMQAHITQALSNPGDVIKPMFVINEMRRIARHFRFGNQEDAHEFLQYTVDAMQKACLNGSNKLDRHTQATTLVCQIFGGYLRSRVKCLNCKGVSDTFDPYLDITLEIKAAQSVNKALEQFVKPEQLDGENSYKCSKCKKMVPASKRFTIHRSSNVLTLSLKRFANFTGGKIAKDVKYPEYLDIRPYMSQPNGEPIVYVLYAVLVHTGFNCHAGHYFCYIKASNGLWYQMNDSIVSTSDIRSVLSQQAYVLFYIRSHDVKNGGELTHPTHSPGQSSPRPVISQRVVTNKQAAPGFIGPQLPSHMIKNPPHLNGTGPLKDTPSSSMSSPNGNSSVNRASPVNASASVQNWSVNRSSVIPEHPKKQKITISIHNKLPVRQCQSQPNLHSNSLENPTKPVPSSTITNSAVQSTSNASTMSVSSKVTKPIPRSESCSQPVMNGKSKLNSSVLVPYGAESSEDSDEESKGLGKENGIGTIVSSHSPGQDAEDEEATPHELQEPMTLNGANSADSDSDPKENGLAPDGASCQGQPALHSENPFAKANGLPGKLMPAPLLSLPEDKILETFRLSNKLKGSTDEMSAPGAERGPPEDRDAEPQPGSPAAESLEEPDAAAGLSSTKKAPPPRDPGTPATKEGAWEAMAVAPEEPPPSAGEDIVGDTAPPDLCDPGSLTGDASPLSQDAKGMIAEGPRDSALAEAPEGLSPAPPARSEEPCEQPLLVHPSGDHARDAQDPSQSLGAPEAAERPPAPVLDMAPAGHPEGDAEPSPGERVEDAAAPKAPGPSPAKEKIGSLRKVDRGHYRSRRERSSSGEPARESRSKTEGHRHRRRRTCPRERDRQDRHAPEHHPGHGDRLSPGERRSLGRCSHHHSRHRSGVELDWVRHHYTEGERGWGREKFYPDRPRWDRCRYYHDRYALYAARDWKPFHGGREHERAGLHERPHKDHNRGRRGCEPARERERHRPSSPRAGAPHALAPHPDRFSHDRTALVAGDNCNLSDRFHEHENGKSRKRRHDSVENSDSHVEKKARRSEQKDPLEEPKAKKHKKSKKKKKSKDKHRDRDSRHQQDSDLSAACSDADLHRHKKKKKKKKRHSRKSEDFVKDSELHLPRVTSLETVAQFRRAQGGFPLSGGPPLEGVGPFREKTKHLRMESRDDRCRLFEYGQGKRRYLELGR
Procedure, shortened: (§1)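 Each value is an average log2 ratio of fragment to vehicle, tested by unpaired t-test. The underlying Spectronaut label-free quantities were global-median-normalised, and only proteins with ≥2 unique peptides were included. Triplicate HEK293T lysate samples (495 µg) were exposed to fragment at 200 µM or vehicle for 3 h, then to Biotin-Ahx-Ub-VS at 0.5 µM final for 1 h, before NeutrAvidin enrichment of labelled DUBs, LysC and trypsin digestion, and diaPASEF LC-MS/MS.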

USP46 = USP46 (UniProt P62068)
Chain of USP46 (P62068 whole entry): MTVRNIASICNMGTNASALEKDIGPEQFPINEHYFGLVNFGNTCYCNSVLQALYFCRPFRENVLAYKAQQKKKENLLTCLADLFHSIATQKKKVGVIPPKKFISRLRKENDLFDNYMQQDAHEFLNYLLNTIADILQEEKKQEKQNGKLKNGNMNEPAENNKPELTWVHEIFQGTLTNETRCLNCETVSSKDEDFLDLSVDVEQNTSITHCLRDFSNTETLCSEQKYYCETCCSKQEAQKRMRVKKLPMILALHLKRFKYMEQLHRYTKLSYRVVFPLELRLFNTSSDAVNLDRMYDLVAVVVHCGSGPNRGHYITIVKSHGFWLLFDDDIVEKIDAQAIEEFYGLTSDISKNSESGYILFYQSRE
Procedure, shortened: as §1

USP47 = molecular target: T2, USP47 (UniProt Q96K76)
T2 sequence (whole entry): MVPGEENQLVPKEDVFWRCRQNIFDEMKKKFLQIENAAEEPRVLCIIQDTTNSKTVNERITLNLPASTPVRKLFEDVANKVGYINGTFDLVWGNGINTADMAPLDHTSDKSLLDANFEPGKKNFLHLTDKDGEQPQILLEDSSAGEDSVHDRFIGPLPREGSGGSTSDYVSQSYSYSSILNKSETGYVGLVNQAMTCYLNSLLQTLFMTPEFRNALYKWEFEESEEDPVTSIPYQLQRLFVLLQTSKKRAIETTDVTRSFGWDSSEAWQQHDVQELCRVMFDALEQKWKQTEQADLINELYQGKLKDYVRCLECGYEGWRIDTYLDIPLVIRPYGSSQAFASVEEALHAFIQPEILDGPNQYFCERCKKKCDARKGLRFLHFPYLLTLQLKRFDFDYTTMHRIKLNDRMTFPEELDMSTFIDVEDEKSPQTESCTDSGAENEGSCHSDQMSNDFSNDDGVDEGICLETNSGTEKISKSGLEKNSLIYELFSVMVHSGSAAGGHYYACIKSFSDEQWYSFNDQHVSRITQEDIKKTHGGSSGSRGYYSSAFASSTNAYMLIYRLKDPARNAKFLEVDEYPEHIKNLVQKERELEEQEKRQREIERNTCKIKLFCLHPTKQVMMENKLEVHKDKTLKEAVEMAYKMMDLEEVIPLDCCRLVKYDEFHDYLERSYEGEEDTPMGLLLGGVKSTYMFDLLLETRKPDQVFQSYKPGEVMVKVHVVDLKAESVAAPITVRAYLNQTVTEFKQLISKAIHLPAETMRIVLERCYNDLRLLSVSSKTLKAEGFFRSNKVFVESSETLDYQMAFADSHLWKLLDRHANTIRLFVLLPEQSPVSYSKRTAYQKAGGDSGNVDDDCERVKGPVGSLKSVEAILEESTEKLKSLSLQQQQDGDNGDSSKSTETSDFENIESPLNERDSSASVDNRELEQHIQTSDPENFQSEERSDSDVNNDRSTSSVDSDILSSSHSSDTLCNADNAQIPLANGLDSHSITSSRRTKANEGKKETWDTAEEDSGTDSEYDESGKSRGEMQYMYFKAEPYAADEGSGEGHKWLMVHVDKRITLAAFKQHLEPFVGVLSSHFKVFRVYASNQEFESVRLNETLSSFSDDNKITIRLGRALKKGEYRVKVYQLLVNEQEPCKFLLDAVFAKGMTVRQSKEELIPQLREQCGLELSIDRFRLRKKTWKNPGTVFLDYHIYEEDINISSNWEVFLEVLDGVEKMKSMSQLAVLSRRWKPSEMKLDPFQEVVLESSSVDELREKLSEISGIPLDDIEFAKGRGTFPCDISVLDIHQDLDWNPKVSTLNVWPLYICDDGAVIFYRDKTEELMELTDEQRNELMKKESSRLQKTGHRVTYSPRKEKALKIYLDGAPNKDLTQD
Procedure, shortened: as §1

USP48 = molecular target: T3, USP48 (UniProt Q86UV5)
T3 sequence (whole entry): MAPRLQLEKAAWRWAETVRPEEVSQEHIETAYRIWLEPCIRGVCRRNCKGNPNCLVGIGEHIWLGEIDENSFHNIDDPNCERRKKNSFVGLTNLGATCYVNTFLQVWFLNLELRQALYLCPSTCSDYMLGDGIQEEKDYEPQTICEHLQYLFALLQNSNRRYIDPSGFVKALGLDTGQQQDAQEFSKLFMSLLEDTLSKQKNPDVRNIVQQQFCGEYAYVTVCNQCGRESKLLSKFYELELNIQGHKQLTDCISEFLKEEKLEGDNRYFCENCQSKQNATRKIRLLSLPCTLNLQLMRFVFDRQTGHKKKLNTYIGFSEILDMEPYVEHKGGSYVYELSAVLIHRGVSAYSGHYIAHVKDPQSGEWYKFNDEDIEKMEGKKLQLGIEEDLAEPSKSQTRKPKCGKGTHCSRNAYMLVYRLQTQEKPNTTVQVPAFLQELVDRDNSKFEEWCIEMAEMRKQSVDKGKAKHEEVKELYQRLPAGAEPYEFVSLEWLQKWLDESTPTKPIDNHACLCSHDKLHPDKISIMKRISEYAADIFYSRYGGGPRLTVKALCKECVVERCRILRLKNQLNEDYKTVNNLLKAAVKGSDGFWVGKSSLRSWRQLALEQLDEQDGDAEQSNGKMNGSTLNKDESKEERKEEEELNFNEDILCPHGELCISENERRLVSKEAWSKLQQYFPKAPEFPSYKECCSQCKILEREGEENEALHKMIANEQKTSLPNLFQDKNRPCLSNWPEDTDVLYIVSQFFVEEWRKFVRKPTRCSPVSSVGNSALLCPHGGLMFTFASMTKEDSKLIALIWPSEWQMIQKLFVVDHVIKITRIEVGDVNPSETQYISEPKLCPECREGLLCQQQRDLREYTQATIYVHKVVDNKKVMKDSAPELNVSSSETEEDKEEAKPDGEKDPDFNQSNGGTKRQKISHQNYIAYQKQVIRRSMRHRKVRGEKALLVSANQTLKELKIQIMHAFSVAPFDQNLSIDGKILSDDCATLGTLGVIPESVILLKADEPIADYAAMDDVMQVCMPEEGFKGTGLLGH
Procedure, shortened: as §1

USP5 = molecular target: T4, USP5 (UniProt P45974)
T4 sequence (whole entry): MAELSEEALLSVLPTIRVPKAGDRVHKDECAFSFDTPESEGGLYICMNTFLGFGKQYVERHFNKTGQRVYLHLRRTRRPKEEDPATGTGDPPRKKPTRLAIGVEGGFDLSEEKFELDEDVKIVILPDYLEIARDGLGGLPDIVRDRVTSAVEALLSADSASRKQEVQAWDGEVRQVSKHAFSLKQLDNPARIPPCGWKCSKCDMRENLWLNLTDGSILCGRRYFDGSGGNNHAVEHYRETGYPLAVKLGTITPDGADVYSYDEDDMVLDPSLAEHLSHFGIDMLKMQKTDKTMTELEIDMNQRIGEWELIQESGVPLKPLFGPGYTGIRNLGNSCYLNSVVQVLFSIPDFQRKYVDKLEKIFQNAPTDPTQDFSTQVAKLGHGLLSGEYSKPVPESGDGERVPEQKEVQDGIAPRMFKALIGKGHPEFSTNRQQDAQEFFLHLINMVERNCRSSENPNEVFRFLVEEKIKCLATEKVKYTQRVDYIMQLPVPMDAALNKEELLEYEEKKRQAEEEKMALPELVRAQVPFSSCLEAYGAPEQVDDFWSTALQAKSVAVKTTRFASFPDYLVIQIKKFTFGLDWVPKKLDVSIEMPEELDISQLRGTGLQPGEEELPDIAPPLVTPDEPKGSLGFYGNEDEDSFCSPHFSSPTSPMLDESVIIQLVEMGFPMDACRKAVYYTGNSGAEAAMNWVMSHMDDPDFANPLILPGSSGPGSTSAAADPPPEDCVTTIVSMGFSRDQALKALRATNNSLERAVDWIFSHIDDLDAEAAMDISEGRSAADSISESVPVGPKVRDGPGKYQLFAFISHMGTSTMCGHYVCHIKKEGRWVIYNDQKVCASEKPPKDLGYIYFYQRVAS
Procedure, shortened: as §1

USP54 = USP54 (UniProt Q70EL1)
Chain of USP54 (Q70EL1 whole entry): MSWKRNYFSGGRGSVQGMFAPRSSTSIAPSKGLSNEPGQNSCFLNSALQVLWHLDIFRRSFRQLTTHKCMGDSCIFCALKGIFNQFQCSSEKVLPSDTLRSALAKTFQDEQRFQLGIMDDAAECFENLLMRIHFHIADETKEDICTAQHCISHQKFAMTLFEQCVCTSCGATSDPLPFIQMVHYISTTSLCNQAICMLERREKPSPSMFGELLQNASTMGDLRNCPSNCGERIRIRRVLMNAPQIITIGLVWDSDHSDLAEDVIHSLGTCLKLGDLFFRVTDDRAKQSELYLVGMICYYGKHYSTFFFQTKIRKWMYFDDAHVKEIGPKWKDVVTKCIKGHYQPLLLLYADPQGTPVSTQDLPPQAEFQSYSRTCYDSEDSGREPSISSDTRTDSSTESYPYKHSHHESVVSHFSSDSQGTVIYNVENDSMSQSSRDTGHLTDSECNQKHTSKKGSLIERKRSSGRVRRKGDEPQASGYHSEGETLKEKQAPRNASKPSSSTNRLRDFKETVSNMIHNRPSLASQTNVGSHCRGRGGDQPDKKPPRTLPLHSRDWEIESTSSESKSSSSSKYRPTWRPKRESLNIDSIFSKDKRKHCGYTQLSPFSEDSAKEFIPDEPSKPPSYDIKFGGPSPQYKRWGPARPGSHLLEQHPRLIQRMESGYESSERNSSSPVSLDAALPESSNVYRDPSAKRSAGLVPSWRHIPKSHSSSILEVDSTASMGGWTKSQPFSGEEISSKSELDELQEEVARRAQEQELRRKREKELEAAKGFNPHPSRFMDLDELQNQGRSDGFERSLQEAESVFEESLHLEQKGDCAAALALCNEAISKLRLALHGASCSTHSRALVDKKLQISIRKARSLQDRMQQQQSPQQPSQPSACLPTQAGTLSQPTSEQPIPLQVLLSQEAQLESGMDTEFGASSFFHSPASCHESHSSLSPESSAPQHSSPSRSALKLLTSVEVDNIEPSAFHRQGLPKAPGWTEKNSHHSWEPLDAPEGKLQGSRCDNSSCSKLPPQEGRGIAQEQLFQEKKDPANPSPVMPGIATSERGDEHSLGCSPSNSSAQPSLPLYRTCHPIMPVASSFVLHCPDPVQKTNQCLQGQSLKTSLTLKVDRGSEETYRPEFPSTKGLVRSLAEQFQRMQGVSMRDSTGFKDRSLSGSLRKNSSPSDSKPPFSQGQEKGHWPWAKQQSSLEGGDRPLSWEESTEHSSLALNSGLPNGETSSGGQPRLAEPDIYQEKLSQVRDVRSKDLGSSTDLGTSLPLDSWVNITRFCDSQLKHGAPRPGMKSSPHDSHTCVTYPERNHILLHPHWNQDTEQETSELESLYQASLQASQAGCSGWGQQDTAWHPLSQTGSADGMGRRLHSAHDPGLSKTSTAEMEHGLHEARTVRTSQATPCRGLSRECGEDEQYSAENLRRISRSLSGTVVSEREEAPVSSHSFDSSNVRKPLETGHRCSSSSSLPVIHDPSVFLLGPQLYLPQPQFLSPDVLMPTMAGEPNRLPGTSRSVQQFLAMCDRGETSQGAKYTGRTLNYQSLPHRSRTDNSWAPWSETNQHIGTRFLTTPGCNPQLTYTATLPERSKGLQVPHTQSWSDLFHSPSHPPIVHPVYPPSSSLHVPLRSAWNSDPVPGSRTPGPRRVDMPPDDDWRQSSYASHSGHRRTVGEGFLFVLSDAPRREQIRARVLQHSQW
Procedure, shortened: as §1

USP7 = USP7 (UniProt Q93009)
Procedure, shortened: as §1

USP8 = molecular target: T5, USP8 (UniProt P40818)
T5 sequence (whole entry): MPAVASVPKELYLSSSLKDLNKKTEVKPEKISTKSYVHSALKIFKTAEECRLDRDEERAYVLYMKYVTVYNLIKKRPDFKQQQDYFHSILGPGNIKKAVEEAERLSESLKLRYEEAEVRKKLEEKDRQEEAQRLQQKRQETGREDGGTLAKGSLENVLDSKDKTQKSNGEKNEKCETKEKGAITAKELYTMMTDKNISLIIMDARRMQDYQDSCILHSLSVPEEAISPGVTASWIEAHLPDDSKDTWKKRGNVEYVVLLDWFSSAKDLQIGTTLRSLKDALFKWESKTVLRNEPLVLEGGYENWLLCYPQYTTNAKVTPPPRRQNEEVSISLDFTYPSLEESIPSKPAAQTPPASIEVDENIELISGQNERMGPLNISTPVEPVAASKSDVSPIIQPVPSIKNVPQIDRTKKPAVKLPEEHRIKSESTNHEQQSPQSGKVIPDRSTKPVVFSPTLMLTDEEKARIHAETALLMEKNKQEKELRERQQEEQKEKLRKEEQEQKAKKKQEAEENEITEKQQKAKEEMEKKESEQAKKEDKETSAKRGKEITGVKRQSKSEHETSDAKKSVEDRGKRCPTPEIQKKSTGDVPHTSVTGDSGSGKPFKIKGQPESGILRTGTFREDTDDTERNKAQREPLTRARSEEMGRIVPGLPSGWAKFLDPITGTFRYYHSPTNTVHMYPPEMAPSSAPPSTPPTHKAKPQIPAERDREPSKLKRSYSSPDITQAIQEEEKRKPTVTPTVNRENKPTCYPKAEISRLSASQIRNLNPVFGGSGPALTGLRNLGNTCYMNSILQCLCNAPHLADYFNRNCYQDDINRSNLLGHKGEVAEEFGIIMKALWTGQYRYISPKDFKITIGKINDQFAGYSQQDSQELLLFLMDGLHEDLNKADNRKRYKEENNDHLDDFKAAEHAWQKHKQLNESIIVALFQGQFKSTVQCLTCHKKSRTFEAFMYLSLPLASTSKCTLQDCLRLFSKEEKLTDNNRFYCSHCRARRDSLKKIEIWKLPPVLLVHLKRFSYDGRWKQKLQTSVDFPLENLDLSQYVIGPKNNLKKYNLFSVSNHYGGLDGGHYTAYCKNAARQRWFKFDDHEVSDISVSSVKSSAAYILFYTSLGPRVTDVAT
Procedure, shortened: as §1

USP9X = USP9X (UniProt Q93008)
Chain of USP9X (Q93008 whole entry): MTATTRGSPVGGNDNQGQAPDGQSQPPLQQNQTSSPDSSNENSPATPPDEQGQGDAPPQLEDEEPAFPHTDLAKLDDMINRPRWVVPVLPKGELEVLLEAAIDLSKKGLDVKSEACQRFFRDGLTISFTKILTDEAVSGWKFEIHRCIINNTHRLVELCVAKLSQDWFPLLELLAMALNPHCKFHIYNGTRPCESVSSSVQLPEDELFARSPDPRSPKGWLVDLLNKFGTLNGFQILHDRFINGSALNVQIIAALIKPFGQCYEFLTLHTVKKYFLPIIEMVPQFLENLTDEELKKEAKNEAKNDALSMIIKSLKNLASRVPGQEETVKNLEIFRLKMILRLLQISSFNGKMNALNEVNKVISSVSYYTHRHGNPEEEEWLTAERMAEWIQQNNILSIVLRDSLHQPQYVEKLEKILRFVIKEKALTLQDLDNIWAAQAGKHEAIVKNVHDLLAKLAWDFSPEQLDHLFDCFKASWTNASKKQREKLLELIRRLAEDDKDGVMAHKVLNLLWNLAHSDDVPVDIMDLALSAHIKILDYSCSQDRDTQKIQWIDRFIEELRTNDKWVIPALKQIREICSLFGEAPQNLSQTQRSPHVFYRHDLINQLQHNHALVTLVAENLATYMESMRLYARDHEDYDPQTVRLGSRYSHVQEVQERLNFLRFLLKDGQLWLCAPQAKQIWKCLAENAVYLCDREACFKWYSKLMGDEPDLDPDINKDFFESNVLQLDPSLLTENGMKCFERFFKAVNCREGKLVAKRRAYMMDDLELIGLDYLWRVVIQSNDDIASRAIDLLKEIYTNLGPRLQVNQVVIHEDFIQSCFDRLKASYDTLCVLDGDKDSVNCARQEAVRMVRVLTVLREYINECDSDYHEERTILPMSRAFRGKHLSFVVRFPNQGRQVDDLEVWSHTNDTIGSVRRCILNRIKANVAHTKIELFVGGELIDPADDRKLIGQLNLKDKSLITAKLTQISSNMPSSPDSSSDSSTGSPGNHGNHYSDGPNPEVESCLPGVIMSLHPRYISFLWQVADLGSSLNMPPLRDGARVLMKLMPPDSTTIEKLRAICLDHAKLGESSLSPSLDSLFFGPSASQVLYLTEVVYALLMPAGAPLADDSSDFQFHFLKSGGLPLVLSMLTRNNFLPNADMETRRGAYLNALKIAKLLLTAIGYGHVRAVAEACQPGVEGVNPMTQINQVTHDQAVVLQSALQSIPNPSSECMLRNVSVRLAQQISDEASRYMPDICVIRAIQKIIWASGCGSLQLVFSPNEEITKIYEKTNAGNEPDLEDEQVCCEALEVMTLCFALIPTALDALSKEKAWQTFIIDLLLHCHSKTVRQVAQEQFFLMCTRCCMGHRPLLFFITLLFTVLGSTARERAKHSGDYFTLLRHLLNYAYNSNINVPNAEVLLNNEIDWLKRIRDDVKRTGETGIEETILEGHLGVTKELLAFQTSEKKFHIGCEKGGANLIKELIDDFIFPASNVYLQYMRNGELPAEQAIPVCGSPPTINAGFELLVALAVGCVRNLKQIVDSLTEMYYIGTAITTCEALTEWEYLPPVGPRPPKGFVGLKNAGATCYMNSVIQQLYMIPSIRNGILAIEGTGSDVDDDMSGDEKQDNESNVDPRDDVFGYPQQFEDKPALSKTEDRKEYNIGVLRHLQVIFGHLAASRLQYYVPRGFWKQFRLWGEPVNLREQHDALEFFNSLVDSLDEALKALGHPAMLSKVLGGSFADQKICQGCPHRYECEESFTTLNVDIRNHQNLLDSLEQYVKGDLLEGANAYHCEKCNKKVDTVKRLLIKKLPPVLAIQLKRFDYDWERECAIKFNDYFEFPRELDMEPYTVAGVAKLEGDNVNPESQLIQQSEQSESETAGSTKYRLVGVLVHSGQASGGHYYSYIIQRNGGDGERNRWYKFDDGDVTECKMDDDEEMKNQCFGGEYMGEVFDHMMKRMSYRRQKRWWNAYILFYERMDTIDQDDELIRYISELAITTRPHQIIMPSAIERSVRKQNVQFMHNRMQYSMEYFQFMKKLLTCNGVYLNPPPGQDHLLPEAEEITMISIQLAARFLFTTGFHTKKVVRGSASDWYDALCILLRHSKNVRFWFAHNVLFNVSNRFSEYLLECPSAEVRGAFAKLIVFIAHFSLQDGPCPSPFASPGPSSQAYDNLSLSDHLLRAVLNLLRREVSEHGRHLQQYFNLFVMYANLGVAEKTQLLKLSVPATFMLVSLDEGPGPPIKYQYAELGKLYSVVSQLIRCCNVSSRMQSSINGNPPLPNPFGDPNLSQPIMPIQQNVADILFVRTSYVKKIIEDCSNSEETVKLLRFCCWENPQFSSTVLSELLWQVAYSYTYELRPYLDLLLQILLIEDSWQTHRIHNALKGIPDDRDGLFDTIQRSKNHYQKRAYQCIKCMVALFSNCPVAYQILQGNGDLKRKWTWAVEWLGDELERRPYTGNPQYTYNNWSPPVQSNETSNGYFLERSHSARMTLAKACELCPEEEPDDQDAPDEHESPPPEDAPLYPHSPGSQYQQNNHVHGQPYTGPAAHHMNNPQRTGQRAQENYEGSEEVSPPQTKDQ
Procedure, shortened: as §1

UniProt O00487 = molecular target: UniProt O00487
Chain of UniProt O00487 (O00487 whole entry): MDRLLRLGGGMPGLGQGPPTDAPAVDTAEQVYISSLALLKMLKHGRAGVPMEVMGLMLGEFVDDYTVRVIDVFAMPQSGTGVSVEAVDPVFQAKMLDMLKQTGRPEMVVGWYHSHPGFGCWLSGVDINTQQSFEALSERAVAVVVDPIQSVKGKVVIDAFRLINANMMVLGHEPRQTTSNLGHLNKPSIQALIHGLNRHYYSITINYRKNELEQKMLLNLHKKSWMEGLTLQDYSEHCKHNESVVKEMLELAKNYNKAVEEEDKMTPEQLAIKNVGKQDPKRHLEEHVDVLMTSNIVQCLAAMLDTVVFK
Procedure, shortened: as §1

Measured: log2 ratio of Biotin-Ahx-Ub-VS probe labelling

Cn1cc(CN(Cc2ccc(Cl)cc2)C(=O)CCl)cn1
active: USP47 -1.45 | USP7 -3.08
inactive: USP42 0.553 | USP46 -0.635 | USP48 -0.598 | USP5 0.00584 | USP54 -0.648 | USP8 0.0316 | USP9X -0.441 | UniProt O00487 0.0261
